Bioassay records deposited in PubChem BioAssay by National Center for Advancing Translational Sciences (NCATS).
KB-3-1 tox = KB-3-1 parental cell cytotoxicity. 400,000 tested, 1.4% active. AID 1347075. Potency, µM (series often up to 46.1 µM), actives largely listed as cytotoxic. KB-3-1 viability, CellTiter-Glo ATP luminescence, 72 h; further: nearly all actives have a fitted effect of over 60% in size
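Using CellTiter-Glo luminescence, growth of non-resistant KB-3-1 adenocarcinoma cells is assessed 72 h after pin-tool compound addition at 37 °C. Normalized responses across the concentration series yield fitted curves.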
ELG1 DNA repair = blocks ELG1-dependent DNA repair in HEK293T cells. HEK293T ELG1-luciferase reporter, luminescence, 16 h; DNA damage induced by 5-fluorouridine. Potency, µM (series often up to 46.1 µM), usual class: inhibitors. 330,000 tested, 2.3% active. AID 504467; further: nearly all actives have a fitted effect of over 55% in size
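5-Fluorouridine DNA damage + compound/DMSO, 2,000 cells/well, 16 h, 37 °C/5% CO2. ONE-Glo, 30 min RT, luminescence. Readout = decrease in reporter signal.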
MCF10A rereplic = DNA re-replication induction in MCF 10a cells. AID 624296. Potency, µM (doses to about 46.1 µM), actives largely listed as activators. MCF 10A DNA re-replication, Hoechst nuclear intensity, 48 h. 350,000 tested, 2.9% active; further: nearly all actives have a fitted effect of over 50% in size
SW480 rereplic = induces DNA re-replication in SW480 colon adenocarcinoma cells. SW480 DNA re-replication, Hoechst DNA content imaging, 48 h. Potency, µM (top dose mostly 46.1 µM), most hits filed as activators. 340,000 tested, 1.8% active. AID 624297; further: nearly all actives have a fitted effect of over 55% in size
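250 cells/well; 23 nL cpd via pin tool; 48 hr, 37 C, 5% CO2; Hoechst 40 min; imager read of total nuclear intensity, ex 405/em 500-530 nm.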
KB-V1 cytotox = KB-V1 MDR subline cytotoxicity; KB-V1 MDR cells viability, CellTiter-Glo, 72 h; 400,000 tested, 3.4% active; Potency, µM (top dose mostly 46.1 µM), actives largely listed as cytotoxic; AID 1347076; further: nearly all actives have a fitted effect of over 60% in size
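Potencies derive from concentration-effect curves fitted to normalized luminescence (CellTiter-Glo) of KB-V1 cells treated for 72 h at 37 degrees C in phenol-red-free DMEM containing 10% FBS.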
Of the large screens only hits and unclear results are named; the others gave an inactive call. The list is not random: actives were taken first. Their share in the collection is about 8.2%. The call rests on the fitted dose curve; in most records, active means well fitted curve in the direction sought with a large enough effect; inconclusive means small, poorly fitted or top-dose-only effect, or another doubt; inactive means no such curve, though single readings can be large; an effect the other way counts as inactive or inconclusive.

O=C(Nc1ccn(Cc2cccc3ccccc23)n1)c1cccnc1	ELG1 DNA repair inconclusive, MCF10A rereplic inconclusive
CCCN(CCC)CCNC(=O)C1CCN(Cc2nc(-c3ccc(Cl)cc3)oc2C)CC1	KB-3-1 tox 23µM, KB-V1 cytotox inconclusive
NC(=S)Nc1nc2ccccc2s1	KB-3-1 tox inconclusive, ELG1 DNA repair inconclusive, SW480 rereplic inconclusive, KB-V1 cytotox 8.2µM
CC(C)C[C@@H]1NC(=O)[C@H](Cc2ccccc2)N(C)C(=O)[C@H](C)NC(=O)c2ccccc2NC(=O)[C@H](Cc2ccc(O)cc2)N(C)C1=O	ELG1 DNA repair 6.5µM
CC(C(=O)Nc1ccccc1-c1ccccc1)N(C)Cc1nc2ccccc2c(=O)[nH]1 (stereo not drawn)	KB-3-1 tox inconclusive, ELG1 DNA repair inconclusive, MCF10A rereplic inconclusive, SW480 rereplic inconclusive, KB-V1 cytotox 12µM
Cc1ccc(C(=O)N2CC3(C(C)C)CN(C(=O)c4ccc(C)cc4)CC(C(C)C)(C2)C3=O)cc1	none
O=S(=O)(N(Cc1ccccc1)[C@H](CO)Cc1ccccc1)N(Cc1ccccc1)[C@H](CO)Cc1ccccc1	MCF10A rereplic 23.1µM
Cc1cccc(N2CCN(C(=O)Cn3ncc4c5ccccc5n(C)c4c3=O)CC2)c1C	none (no result: ELG1 DNA repair, MCF10A rereplic, SW480 rereplic)
Cc1ccccc1-c1nc(CN2CCC(C(=O)NC3CCCCC3)CC2)c(C)o1	none
CCOC(=O)c1cccc(NC(=O)C2CCCN(c3nnc(C)c4c(C)n(-c5ccccc5)nc34)C2)c1 (stereo not drawn)	none (no result: ELG1 DNA repair, MCF10A rereplic, SW480 rereplic)
Cc1ccc(S(=O)(=O)N2CCOCC2)cc1C(=O)Nc1nc(-c2cccnc2)cs1	ELG1 DNA repair 12µM
Cc1ccc(Cl)cc1N1CCN(C(=O)c2cc3c(=O)n(C)c4ccccc4c3n2C)CC1	KB-3-1 tox inconclusive, ELG1 DNA repair inconclusive, KB-V1 cytotox 2.6µM
C=CCNc1nc(N2CCCCC2)c(C#N)c2c1CN(Cc1ccccc1)CC2	KB-3-1 tox inconclusive, ELG1 DNA repair 23µM, MCF10A rereplic 16µM, SW480 rereplic inconclusive
O=C(CCn1cnc2ccccc21)N/N=C/C=C/c1ccccc1	none
Cc1ccc(OCCN2CCCC2)cc1	MCF10A rereplic inconclusive, SW480 rereplic 15µM
FC(F)(Cl)c1nnc2ccc(Cl)nn12	KB-3-1 tox 6.5µM, MCF10A rereplic inconclusive, SW480 rereplic inconclusive, KB-V1 cytotox inconclusive
Nc1c(-c2ccccc2)c(CSc2nc3ccccc3[nH]2)nn1-c1cccc(Cl)c1	KB-3-1 tox 23.1µM, ELG1 DNA repair 2.91µM, MCF10A rereplic inconclusive, SW480 rereplic inconclusive, KB-V1 cytotox inconclusive
COc1ccc(-n2ccnc(NCc3cccs3)c2=O)cc1	none (no result: ELG1 DNA repair, MCF10A rereplic, SW480 rereplic)
C[C@H](CO)N1C[C@H](C)[C@@H](CN(C)S(=O)(=O)c2cccs2)Oc2ccc(NS(=O)(=O)c3ccccc3)cc2C1=O	ELG1 DNA repair 9.2µM
Cc1c(C(=O)OCC(C)C)[nH]c2c1C(=O)CC(c1cccs1)C2 (stereo not drawn)	KB-3-1 tox inconclusive, MCF10A rereplic inconclusive, SW480 rereplic 3.7µM, KB-V1 cytotox inconclusive
CC1=NN(c2ccccc2)C(=O)/C1=C/c1c(O)n(-c2ccc(F)cc2)[nH]c1=O	KB-3-1 tox 20.6µM, ELG1 DNA repair inconclusive, SW480 rereplic inconclusive, KB-V1 cytotox 7.31µM
Cc1cccc(N2CCN(C(=O)c3ccccc3OCc3c(C)noc3C)CC2)c1C	SW480 rereplic inconclusive
COCCn1c(C)cc(C(=O)COC(=O)c2ccccc2Br)c1C	ELG1 DNA repair inconclusive
Cc1cc(C)c2ccc3c(C)c(C)nc3c2[nH]1	KB-3-1 tox inconclusive, ELG1 DNA repair inconclusive, MCF10A rereplic 20.6µM, SW480 rereplic inconclusive, KB-V1 cytotox 16.4µM
Cc1ccc(C(=O)Nc2ncc([N+](=O)[O-])s2)cc1	KB-3-1 tox inconclusive, ELG1 DNA repair inconclusive
CS(=O)(=O)c1ccccc1C(=O)N(CCc1ccccc1)Cc1ccccc1	KB-V1 cytotox inconclusive
Cc1cc(=O)[nH]c(SCCc2ccccc2)n1	KB-3-1 tox 16µM, KB-V1 cytotox 12µM
O=C(NCC1CCCN1S(=O)(=O)c1cccs1)c1ccc(Cl)cc1 (stereo not drawn)	KB-V1 cytotox inconclusive
Cc1cc(C)nc(NC(=O)/C=C/c2ccc(Cl)cc2Cl)c1	ELG1 DNA repair inconclusive, MCF10A rereplic inconclusive, KB-V1 cytotox 9.2µM
O=C(O)c1ccc(CN2C(=O)c3cccc4c([N+](=O)[O-])ccc(c34)C2=O)cc1	KB-3-1 tox inconclusive, ELG1 DNA repair inconclusive, MCF10A rereplic 5.8µM, SW480 rereplic 5.8µM, KB-V1 cytotox inconclusive
